# “And” between values parts separate entries of the source, which are not always exact repeats. Equal entries are not always repeated. The panel holds about 83,000 compounds, 20% with a hit somewhere; the sample as a whole holds those more often.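 Negative percent growth values reflect cell death: -40 means 40% of the cells present at the start died, and -100 means all died.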 Unmarked numbers belong to inactive results. The source made the active and inactive calls.
# Tested on: NCI-H23 lung
# Test: NCI-60 one-dose screen, 48 h (100 = growth as untreated, 0 = no growth, -100 = all killed)
# Details: 10 µM unless noted
# Method: Growth inhibition of the NCI-H23 human Non-Small Cell Lung tumor cell line is measured as a screen for anti-cancer activity. Cells are grown in 96 well plates and exposed to the test compound for 48 hours. Compounds are tested at a single concentration, which is 10^-5 M for most compounds. The reported endpoint is percent growth (GI% or GIPRCNT), where numbers from 0 - 100% represent growth inhibition, and numbers from -100% - 0 represent cell death. For example, a value of 40 represents 60% growth inhibition. A value of 0 means no net growth occurred over the course of the experiment. A value of -40 indicates 40% of cells at the beginning of the experiment died by the end of the experiment. A value of -100 means all cells are dead at the end of the experiment.
# NCI-60 Human Tumor Cell Lines Screen was performed using the standard one-dose NCI protocol, which is described in more detail at https://dtp.cancer.gov/discovery_development/nci-60/default.htm.
# Compounds with GIPRCNT values below 10 were considered active. Activity score was based on GIPRCNT using the following formula: […]
# Score is 0 for GIPRCNT values of 100 or above, 50 for GIPRCNT values of 0, and 100 for GIPRCNT values of -100.
row,Compound,growth
1,Cc1ccc2nc(SCc3ccccc3F)n(-c3ccccc3)c(=O)c2c1,93.9%
2,Cc1ccc(C2CC(c3ccc(S(=O)(=O)NCCNc4nc(N(C)C)nc(N5CCOCC5)n4)cc3)=Nc3c(N)nc(N)nc3N2)cc1 (stereo not given),72%
3,O=C1NC(=NC23CC4CC(CC(C4)C2)C3)N/C1=C\c1ccc2ncccc2c1,-15.2% (active)
4,CC(C)(C)OC(=O)N1C/C(=C\c2ccc(F)cc2)C(=O)/C(=C/c2ccc(F)cc2)C1,-77.7% (active)
5,Clc1ccc(Nc2nnc(-c3c[nH]c4ccccc34)o2)cc1,77.9%
6,O=c1ccc(Cn2c(C(F)(F)F)cc3c(Cl)ncnc32)c[nH]1,17.7%
7,CCN(C(=O)CN1C(=O)/C(=C/c2ccco2)SC1=S)C1CCS(=O)(=O)C1 (stereo not given),99.9%
8,CS(=O)(=O)Nc1cncc(-c2ccc3ncnc(NCc4ccccc4)c3c2)c1,21.8%
9,Cc1nn(-c2ccccc2)c2nc(C)n(CC(=O)N/N=C/c3ccccc3O)c(=O)c12,28.8%
10,O=C(N/N=C/c1c[nH]c2ccccc12)Nc1ccc(F)c(Cl)c1,28.8%
11,COc1c2c(cc3c1C(CCc1ccccc1)N(C)CC3)OCO2 (stereo not given),5.64% (active)
12,Cc1ccc(C(=O)Nc2cc(-n3cnc(F)c3)cc(C(F)(F)F)c2)cc1C#Cc1cnc2cccnn12,44.8%
13,Nc1nc(-c2ccccc2)c(N=Nc2ccc(Cl)cc2Cl)s1,-43.8% (active)
14,O=C(N/N=C/c1ccoc1)c1[nH]c2ccc(Br)cc2c1-c1ccccc1,-96.6% (active)
15,Cn1cc(-c2cc(N)n3nc(-c4c[nH]c5ccc(Cl)cc45)cc3n2)c2cc(Br)cnc21,-58.6% (active)
16,CC1=C(C(=O)Nc2ccccc2)C(c2ccc3ccccc3c2)n2c(nc3ccccc32)N1 (stereo not given),73.3%
17,COc1cccc2nc(Nc3cccc(NC(=O)c4ccc(CN5CCN(C)CC5)c(C(F)(F)F)c4)c3)ccc12,-97.8% (active)
18,O=C(N=Nc1c(O)[nH]c2ccc(Br)cc12)c1ccc2nc(-c3ccc(Cl)cc3)[nH]c2c1,-69.4% (active)
19,COc1cc(C2CC(c3ccc(F)cc3)=Nc3c(N)nc(N)nc3N2)ccc1Oc1nc(Nc2ccc(F)cc2)nc(N(C)C)n1 (stereo not given),70%
20,Cc1nc2sccn2c1-c1nnc(SCC(C)C)o1,85.9%

row,Compound,growth
1,Cn1ncc2c(N)nc(Oc3ccccc3-c3ccccc3)nc21,29.6%
2,Cc1ccc(Cl)cc1NC(=O)N/C(N)=N/c1nc2ccccc2s1,-9.8% (active)
3,C[C@@H](Nc1c(C#N)cnc2ccc(-c3cnc4[nH]ncc4c3)cc12)c1ccccc1,21%
4,O=C(NNC(=S)NC(=O)c1ccccc1)c1ccc(OCc2nc3ccc(Cl)cc3[nH]2)cc1,-71.3% (active)
5,N#CCc1nnc(NC(=O)c2ccc(-n3c(=O)[nH]c4ccccc4c3=O)cc2)s1,93%
6,COc1ccc(N=Nc2c(N)nn3c(-c4ccc(OC)c(OC)c4)ccnc23)cc1,72.8%
7,C=CCSc1nnc(-c2ccc(-c3nc4ccc(Cl)cc4[nH]3)cc2)o1,76.2%
8,CCCCCCCCc1ccc(C(=O)Nc2cccc(O)c2)cc1,78.9%
9,O=C1Nc2ccccc2/C1=C/C(=O)c1cc2ccccc2oc1=O,93.4%
10,O=C(CSc1nnc(-c2ccc(-c3nc4ccccc4[nH]3)cc2)o1)Nc1ccc(Br)cc1,1.35% (active)
11,O=C(/C=C1\C(=O)N(Cc2ccccc2)c2ccccc21)c1cc2ccccc2oc1=O,89.4%
12,COC(=O)c1c(C(=O)OC)c2c3ccccc3c3ccccc3n2c1C(=O)C(F)(F)F,89.1%
13,COc1cc(/C=N/NC(=O)c2ccc(OCc3nc4ccc(Cl)cc4[nH]3)cc2)cc(OC)c1OC,34.7%
14,CC1(C)CC(=O)C2=C(C1)OC(N)=C(c1nc3ccccc3[nH]1)C2c1ccc(Cl)cc1 (stereo not given),46.5% and 106%
15,O=C(c1cc2cc(OCCCN3CCC3)ccc2[nH]1)N1C[C@@H](CCl)c2c1cc(OCc1ccccc1)c1ccccc21,-73.4% (active)
16,Cc1ccc2nc(COc3ccc(C(=O)NNC(=O)Nc4ccc(Cl)c(C(F)(F)F)c4)cc3)[nH]c2c1,25.9%
17,COC(=O)c1cc(C(=O)C(Br)Br)n2c1ccc1c3ccccc3ccc12,69%
18,CCN1C(=O)N(CC)C2NNC(Sc3c(C(=O)O)c4ccccc4n(CC(C)C)c3=O)=NC21 (stereo not given),10.7%
19,N#Cc1c(-c2ccc(F)cc2)nc(SCc2ccccc2)nc1N1CCNCC1,-90.5% (active)
20,COc1c(B(O)O)cc(F)cc1-c1nc2ccc3[nH]ncc3c2c2c1COCC2,78.3%
